Measurements: PubChem BioAssay (NCATS)
Inconclusive results are not listed. Activity calls are given as the source filed them. Calls follow the shape of the dose curve; as a rule, active = well fitted cell-killing curve with a large enough effect; inconclusive = small, poorly fitted or top-dose-only effect, or effect the other way; inactive = flat fitted curve, though single readings scatter.

How the values were obtained:
Assay in all cases: Primary qHTS to identify gynecologic anti-cancer compounds using libraries of approved drugs and bioactive compounds (AID 1345084); also: nearly all actives have a fitted effect of over 55% in size
C33A = details: Gynecologic cancer cell panel viability, ATPlite luminescence, 48 h; series mostly up to 57.5 µM
How it was run: (§1)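 Cell viability after 48 h drug treatment, ATPlite luminescence readout; five doses.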

CASKI = details: Gynecologic cancer cell panel viability, ATPlite luminescence, 48 h; series mostly up to 57.5 µM
How it was run: as §1

Es-2 = details: Gynecologic cancer cell panel viability, ATPlite luminescence, 48 h; series mostly up to 57.5 µM
How it was run: as §1

HeLa = details: Gynecologic cancer cell panel viability, ATPlite luminescence, 48 h; series mostly up to 57.5 µM
How it was run: as §1

Hek293T = details: Gynecologic cancer cell panel viability, ATPlite luminescence, 48 h, control line for the selectivity index; series mostly up to 57.5 µM
How it was run: as §1

JEG-3 = details: Gynecologic cancer cell panel viability, ATPlite luminescence, 48 h; series mostly up to 57.5 µM
How it was run: as §1

OV90 = details: Gynecologic cancer cell panel viability, ATPlite luminescence, 48 h; series mostly up to 57.5 µM
How it was run: as §1

PA-1 = details: Gynecologic cancer cell panel viability, ATPlite luminescence, 48 h; series mostly up to 57.5 µM
How it was run: as §1

SKOV3 = details: Gynecologic cancer cell panel viability, ATPlite luminescence, 48 h; series mostly up to 57.5 µM
How it was run: as §1

Tov-21-G = details: Gynecologic cancer cell panel viability, ATPlite luminescence, 48 h; series mostly up to 57.5 µM
How it was run: as §1

Tov112D = details: Gynecologic cancer cell panel viability, ATPlite luminescence, 48 h; series mostly up to 57.5 µM
How it was run: as §1

CAOV3 = details: Gynecologic cancer cell panel viability, ATPlite luminescence, 48 h; series mostly up to 57.5 µM
How it was run: as §1
% is scaled to controls: 0 for no effect and ±100 for the full control effect; potency is read from the fitted curve at half-maximal effect.

C=CC(C)(CC/C=C(\C)C(=O)OC[C@H]1O[C@@H](OC(C)(C=C)CC/C=C(\C)C(=O)O[C@H]2[C@H](O)[C@@H](O)[C@H](OC(C)(C=C)CC/C=C(\C)C(=O)O)O[C@@H]2CO)[C@H](O)[C@@H](O)[C@@H]1O)O[C@@H]1O[C@H](CO)[C@@H](O)[C@H](O)[C@H]1O (stereo partly specified)
inactive: activity change, negative = cytotoxicity (C33A) -1.99% [at 11.6 µM] | activity change, negative = cytotoxicity (CASKI) -16.7% [at 11.6 µM] | activity change, negative = cytotoxicity (Es-2) -6.19% [at 11.6 µM] | activity change, negative = cytotoxicity (HeLa) 2.2% [at 11.6 µM] | activity change, negative = cytotoxicity (Hek293T) -1.07% [at 11.6 µM] | activity change, negative = cytotoxicity (JEG-3) -1.18% [at 11.6 µM] | activity change, negative = cytotoxicity (OV90) 2.45% [at 11.6 µM] | activity change, negative = cytotoxicity (PA-1) 1.36% [at 11.6 µM] | activity change, negative = cytotoxicity (SKOV3) 0.327% [at 11.6 µM] | activity change, negative = cytotoxicity (Tov-21-G) -2.47% [at 11.6 µM] | activity change, negative = cytotoxicity (Tov112D) 8.98% [at 11.6 µM]

C=C1C(O)CC2C(C(=O)O)=COC(OC3OC(CO)C(O)C(O)C3OC(=O)/C=C\c3ccc(O)cc3)C12 (stereo unspecified)
inactive: Potency (CAOV3) | outcome (CASKI) | Potency (Es-2) | Potency (HeLa) | Potency (Hek293T) | Potency (JEG-3) | Potency (OV90) | Potency (PA-1) | Potency (SKOV3) | Potency (Tov-21-G) | Potency (Tov112D)

COc1ccc(-n2[nH]c3c(cnc4ccccc43)c2=O)cc1
inactive: Potency (C33A) | outcome (CASKI) | Potency (Es-2) | Potency (HeLa) | Potency (Hek293T) | Potency (JEG-3) | Potency (OV90) | Potency (PA-1) | Potency (SKOV3) | Potency (Tov-21-G) | Potency (Tov112D)

COC(=O)[C@]1(Cc2ccc(O)c(CC=C(C)C)c2)OC(=O)C(O)=C1c1ccc(O)cc1
inactive: Potency (C33A) | outcome (CASKI) | Potency (Es-2) | Potency (HeLa) | Potency (Hek293T) | Potency (JEG-3) | Potency (OV90) | Potency (PA-1) | Potency (SKOV3) | Potency (Tov-21-G) | Potency (Tov112D)

O=C(/C=C/c1ccc(O)cc1)OC[C@H]1O[C@@H](O/C(=C\c2ccccc2)C(=O)O)[C@H](O)[C@@H](O)[C@@H]1O
inactive: Potency (C33A) | outcome (CASKI) | Potency (Es-2) | Potency (HeLa) | Potency (Hek293T) | Potency (JEG-3) | Potency (OV90) | Potency (PA-1) | Potency (SKOV3) | Potency (Tov-21-G) | Potency (Tov112D)

COc1ccc(-c2ccn(CC[C@](C)(C(=O)NO)S(C)(=O)=O)c(=O)c2)c(F)c1
active: Potency (CAOV3) 22.4 µM | Potency (Es-2) 14.1 µM | Potency (JEG-3) 20 µM | Potency (OV90) 15.8 µM | Potency (Tov-21-G) 25.1 µM

C[C@@H]1C[C@@H](O)[C@@]23CO[C@]2(CO)C[C@@H](O)CC3[C@@]12CC(c1ccoc1)OC2=O (stereo partly specified)
inactive: Potency (C33A) | outcome (CASKI) | Potency (Es-2) | Potency (HeLa) | Potency (Hek293T) | Potency (JEG-3) | Potency (PA-1) | Potency (Tov-21-G) | Potency (Tov112D)

O=C(OC1C=C(CO)C2C(OC3OC(CO)C(O)C(O)C3O)OC=CC12O)c1ccc(O)cc1 (stereo unspecified)
inactive: Potency (C33A) | outcome (CASKI) | Potency (Es-2) | Potency (HeLa) | Potency (Hek293T) | Potency (JEG-3) | Potency (OV90) | Potency (PA-1) | Potency (SKOV3) | Potency (Tov-21-G) | Potency (Tov112D)

CC(=O)c1[nH]cc(CCC(=O)O)c1CC(=O)O
inactive: Potency (C33A) | outcome (CASKI) | Potency (Es-2) | Potency (HeLa) | Potency (Hek293T) | Potency (JEG-3) | Potency (OV90) | Potency (PA-1) | Potency (SKOV3) | Potency (Tov-21-G) | Potency (Tov112D)

O=C(OCC1OC(Oc2ccc(O)cc2COC(=O)C2(O)C(O)CCC(=O)C2OC(=O)C2C=CCC2)C(OC(=O)C2C=CCC2)C(O)C1O)C1C=CCC1 (stereo unspecified)
inactive: Potency (C33A) | outcome (CASKI) | Potency (Es-2) | Potency (HeLa) | Potency (Hek293T) | Potency (JEG-3) | Potency (OV90) | Potency (PA-1) | Potency (SKOV3) | Potency (Tov-21-G) | Potency (Tov112D)

CC(C)(O)C1OC1C1=CC(=O)C2(C)OC2C1O (stereo unspecified)
inactive: Potency (C33A) | Potency (CAOV3) | Potency (Es-2) | Potency (HeLa) | Potency (Hek293T) | Potency (JEG-3) | Potency (OV90) | Potency (PA-1) | Potency (Tov-21-G) | Potency (Tov112D)

C[C@H]1[C@H](C)CC[C@]2(C(=O)O)CC[C@]3(C(=O)O)C(=CCC4[C@@]5(C)CC[C@H](O[C@@H]6O[C@@H](C)[C@H](O)[C@@H](O)[C@H]6O)C(C)(C)C5CC[C@]43C)[C@H]12 (stereo partly specified)
inactive: Potency (C33A) | Potency (CAOV3) | Potency (Es-2) | Potency (HeLa) | Potency (Hek293T) | Potency (JEG-3) | Potency (OV90) | Potency (PA-1) | Potency (SKOV3) | Potency (Tov-21-G) | Potency (Tov112D)

CC1=CCC(O)C2(C)CCC3C(C)C(=O)OC3C12 (stereo unspecified)
inactive: Potency (CAOV3) | outcome (CASKI) | Potency (Es-2) | Potency (HeLa) | Potency (Hek293T) | Potency (JEG-3) | Potency (OV90) | Potency (PA-1) | Potency (SKOV3) | Potency (Tov-21-G) | Potency (Tov112D)

C/C(=C\CCC(C)(C)O)CCO[C@@H]1O[C@H](CO[C@@H]2O[C@@H](C)[C@H](O)[C@@H](O)[C@H]2O)[C@@H](O)[C@H](O)[C@H]1O
inactive: outcome (CASKI) | Potency (Es-2) | Potency (HeLa) | Potency (Hek293T) | Potency (JEG-3) | Potency (OV90) | Potency (PA-1) | Potency (Tov-21-G) | Potency (Tov112D)

C=C1C(OC(C)=O)C(=O)C2C(C)(C)C(O)CCC2(C)C1CC(OC(C)=O)/C(C)=C/COC(C)=O (stereo unspecified)
inactive: Potency (C33A) | outcome (CASKI) | Potency (Es-2) | Potency (HeLa) | Potency (Hek293T) | Potency (JEG-3) | Potency (OV90) | Potency (PA-1) | Potency (SKOV3) | Potency (Tov-21-G) | Potency (Tov112D)

CC1(C(=O)O)CC[C@]2(C(=O)OC3OC(CO)C(O)C(O)C3O)CC[C@]3(C)C(=CCC4[C@@]5(C)CC[C@H](OC6OCC(O)C(O)C6OC6OC(CO)C(O)C(O)C6O)C(C)(C)C5CC[C@]43C)C2C1 (stereo partly specified)
inactive: activity change, negative = cytotoxicity (C33A) -1.33% [at 11.6 µM] | activity change, negative = cytotoxicity (CASKI) -6.1% [at 11.6 µM] | activity change, negative = cytotoxicity (Es-2) 1.53% [at 11.6 µM] | activity change, negative = cytotoxicity (HeLa) 6.18% [at 11.6 µM] | activity change, negative = cytotoxicity (Hek293T) -2.26% [at 11.6 µM] | activity change, negative = cytotoxicity (JEG-3) -0.785% [at 11.6 µM] | activity change, negative = cytotoxicity (OV90) -0.207% [at 11.6 µM] | activity change, negative = cytotoxicity (PA-1) -1.65% [at 11.6 µM] | activity change, negative = cytotoxicity (SKOV3) -6.88% [at 11.6 µM] | activity change, negative = cytotoxicity (Tov-21-G) 15.1% [at 11.6 µM] | activity change, negative = cytotoxicity (Tov112D) -1.55% [at 11.6 µM]

CCCN1CCC[C@@H](c2cccc(S(C)(=O)=O)c2)C1
inactive: Potency (C33A) | outcome (CASKI) | Potency (Es-2) | Potency (HeLa) | Potency (Hek293T) | Potency (JEG-3) | Potency (OV90) | Potency (PA-1) | Potency (SKOV3) | Potency (Tov-21-G) | Potency (Tov112D)
